# According to the supplement of paper PMC4166925:
# ± gives the standard deviation of the averaged measurements. Whole data set: some 33,000 sequences, median “E-score (dimensionless, -0.5 to 0.5)” near -0.049, cut for the highest 2% near 0.37. Many of the other results were omitted from the sample, so the highest values are more common in it than they were.
# Tested on: T1, PmTbr T-box DNA-binding domain (GST fusion)
# T1 sequence: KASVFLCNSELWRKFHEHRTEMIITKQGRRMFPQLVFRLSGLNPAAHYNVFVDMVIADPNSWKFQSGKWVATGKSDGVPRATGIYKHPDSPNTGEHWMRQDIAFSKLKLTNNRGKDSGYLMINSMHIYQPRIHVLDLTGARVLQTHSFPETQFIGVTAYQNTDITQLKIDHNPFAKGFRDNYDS
# Assay: PBM E-score of 8-mer (E-score (dimensionless, -0.5 to 0.5)); Tbr is Tbrain of the sea star Patiria miniata (Pm) or the sea urchin Strongylocentrotus purpuratus (Sp); higher = stronger binding preference
# Details: the construct has about 5 more residues each side
# How it was run: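 Universal Agilent oligonucleotide arrays, made double-stranded by primer extension, were incubated with 200 nM GST-fused Tbr T-box DNA-binding domain in PBS (pH 7.5). The protein was expressed in BL21 E. coli at 20 °C and purified by glutathione affinity chromatography. After scanning and quantification, the Universal PBM Analysis Suite assigned an enrichment E-score to each ungapped 8-mer, averaged over duplicate arrays.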
row,Sequence,PBM E-score of 8-mer
1,ATCGTTGA,-0.173 ± 0.031
2,ACCCCTCT,-0.0694 ± 0.019
3,ACGCAATC,-0.12 ± 0.013
4,CACTTCCC,0.3321 ± 0.00048
5,AAATAGGA,-0.294 ± 0.053
6,CCACGTGC,0.149 ± 0.013
7,GTGTGTAA,0.214 ± 0.022
8,AGTTCACG,0.32 ± 0.02
9,AGCCGACA,0.165 ± 0.007
10,CGAGGTAC,-0.1003 ± 0.00044
11,ATGACGAA,-0.065 ± 0.04
12,AAGTGGGG,0.189 ± 0.07
13,CTTATGGC,-0.0928 ± 0.041
14,TGCCCACA,-0.0968 ± 0.015
15,CTCTCTGA,-0.253 ± 0.021
16,ATCACATA,0.297 ± 0.028
17,ACGACACG,0.225 ± 0.062
18,GCACGTGC,0.2695 ± 0.0011
19,GTAAGCTA,-0.266 ± 0.012
20,GCTAGCAC,0.33 ± 0.0063
21,CCAGACCA,-0.0405 ± 0.051
22,CTGCCCTC,-0.067 ± 0.048
23,ATCACCTA,0.392 ± 0.022
24,ACTTGCGG,-0.0023 ± 0.035
25,ATATGGCC,-0.235 ± 0.066
26,GGGTGGCA,0.322 ± 0.024

row,Sequence,PBM E-score of 8-mer
1,GAAGTGTA,0.293 ± 0.028
2,CAGAAGCG,0.103 ± 0.04
3,CGACCTCG,0.14 ± 0.074
4,GTCGCGAC,0.385 ± 0.0054
5,AAGGTGAG,0.452 ± 0.0046
6,ATGTGCTG,0.1768 ± 0.001
7,GGTGAAAA,0.2007 ± 0.0014
8,CTGACCTA,-0.194 ± 0.079
9,ACAGGTGG,0.331 ± 0.022
10,GAAGATCC,-0.101 ± 0.034
11,CTATCACA,0.305 ± 0.009
12,CTCGTCAC,0.3943 ± 0.0029
13,AGTGCCAC,0.287 ± 0.014
14,CGGCGTGA,0.327 ± 0.0041
15,AATGACAC,0.355 ± 0.0044
16,CTGACACC,0.464 ± 0.0063
17,GCACCTGC,0.395 ± 0.018
18,ATTGGAGG,0.0195 ± 0.049
19,CCACTCCG,-0.01631 ± 0.00014
20,AGTTGACC,-0.231 ± 0.009
21,CTTCGCAA,0.336 ± 0.028
22,AGGTGGGC,-0.0782 ± 0.065
23,AAAAGTGG,0.107 ± 0.0099
24,CCTAGATC,-0.0223 ± 0.021
25,AACACAGC,0.0601 ± 0.048
26,CACCTCTA,0.44129 ± 0.00038

row,Sequence,PBM E-score of 8-mer
1,AAACACCA,0.268 ± 0.0077
2,TAGGGTCA,-0.0997 ± 0.066
3,GATCCTGA,-0.144 ± 0.049
4,AGTGACTA,0.115 ± 0.011
5,CCCCTCCG,0.137 ± 0.019
6,CGGGCCCG,0.108 ± 0.013
7,CTGCGATA,0.169 ± 0.046
8,CGCTATAA,0.164 ± 0.045
9,GAGAAAAC,0.0669 ± 0.12
10,AAGTGACG,0.4043 ± 0.003
11,CTTCGCCC,-0.0791 ± 0.096
12,CACACCAC,0.406 ± 0.012
13,CACTTCAG,0.255 ± 0.025
14,CGCCTGAG,0.0681 ± 0.047
15,ACGTGTCG,0.385 ± 0.022
16,ACGCAGTA,-0.0663 ± 0.018
17,GAGAGATA,-0.0805 ± 0.045
18,CGCAGCCA,0.00214 ± 0.11
19,CACACCAG,0.399 ± 0.018
20,CACATCAG,0.162 ± 0.035
21,GCACCCCC,0.226 ± 0.047
22,ACACCGGT,0.22015 ± 2.8e-05
23,TCGTGTCA,0.305 ± 0.0037
24,AGACACCC,0.259 ± 0.023
25,AACCTCCC,-0.0756 ± 0.12
26,CCTCGCGA,0.281 ± 0.00058

row,Sequence,PBM E-score of 8-mer
1,GACAGGAA,0.08894 ± 0.00038
2,CGCAAAAC,0.0965 ± 0.0024
3,AGACACCT,0.4559 ± 0.0013
4,GGACCTAA,-0.0476 ± 0.0062
5,CAGATGCG,-0.135 ± 0.048
6,AGCACCTG,0.415 ± 0.0079
7,GCTTAAGC,-0.292 ± 0.0039
8,ACCGTCAC,0.288 ± 0.0081
9,GCTAACTA,0.212 ± 0.07
10,AGTGCTAG,0.358 ± 0.0077
11,CCGTGAAC,0.257 ± 0.04
12,GAGTCTAC,-0.282 ± 0.068
13,AAGGGTGT,0.399 ± 0.018
14,GCTGTTGA,0.0473 ± 0.023
15,CTCCCAAC,-0.0412 ± 0.0027
16,GAGTGACA,0.373 ± 0.017
17,AGTGTTTC,0.134 ± 0.066
18,AACCTTTC,-0.105 ± 0.047
19,CGCGTGAC,0.342 ± 0.0057
20,CTGTTGAA,-0.0551 ± 0.1
21,GTCCAGGA,-0.195 ± 0.049
22,ACTTAAGA,-0.0828 ± 0.02
23,GCATATAC,-0.081 ± 0.0014
24,GGTGCTCA,-0.112 ± 0.025
25,AGGTGATC,0.219 ± 0.0025
26,GACCTTCC,0.0338 ± 0.01

row,Sequence,PBM E-score of 8-mer
1,ACCATTCG,0.233 ± 0.04
2,CGCACGTC,0.354 ± 0.02
3,GCGCTAAC,0.4144 ± 0.0034
4,ATGAGAAC,-0.0696 ± 0.046
5,CACCTCCC,0.423 ± 0.0044
6,GCAGAAAA,-0.0494 ± 0.066
7,CATAACAC,0.42 ± 0.0089
8,CTGACATC,-0.0976 ± 0.035
9,ATTGCAGC,-0.0944 ± 0.071
10,GCAACACC,0.455 ± 0.0097
11,ACACCTAA,0.463 ± 0.0018
12,AGGCACCA,-0.171 ± 0.024
13,GCGCGATA,0.337 ± 0.011
14,GGCAACAC,0.38 ± 0.0047
15,AAGGTGAC,0.426 ± 0.011
16,ACAGACAT,0.0773 ± 0.016
17,AATTCGAC,-0.0254 ± 0.029
18,CCATGGCC,-0.263 ± 0.011
19,AAGAAAAC,-0.0889 ± 0.032
20,GATGAAGA,-0.134 ± 0.051
21,ATTATTCG,-0.0471 ± 0.044
22,CACAACAC,0.387 ± 0.02
23,CAGGAGAC,-0.136 ± 0.017
24,AACTTGCG,0.137 ± 0.02
25,CGAAAAAA,0.00041 ± 0.062
26,CAAATACA,-0.164 ± 0.0057

row,Sequence,PBM E-score of 8-mer
1,CACCTGGG,0.361 ± 0.029
2,ATGTGCCA,0.375 ± 0.0048
3,GTACAGCA,-0.0813 ± 0.032
4,TGTCAACA,0.378 ± 0.0046
5,GAGCACCA,-0.0664 ± 0.018
6,CGTGCGAA,0.448 ± 0.0091
7,CTTTGGCA,0.288 ± 0.017
8,CCTTCACG,0.213 ± 0.0063
9,CCTGTGAA,0.306 ± 0.0045
10,CTGCGAAA,0.368 ± 0.0074
11,CGACACGA,0.183 ± 0.071
12,CCACCTAA,0.146 ± 0.058
13,GCTCTGAC,-0.205 ± 0.092
14,AGCGTTAA,0.265 ± 0.06
15,AGCAACAG,0.0636 ± 0.029
16,AGGCGTTC,0.0817 ± 0.053
17,TAGCACCA,0.403 ± 0.015
18,CACAGGTC,0.15 ± 0.028
19,GAGTGTCC,-0.0246 ± 0.07
20,ACCAGGTG,0.369 ± 0.028
21,GTACAGTA,0.0854 ± 0.013
22,ACATATCC,-0.0724 ± 0.065
23,AGTGTTAA,0.433 ± 0.017
24,AACCTGTA,-0.252 ± 0.046
25,CTGTTAAC,0.281 ± 0.055
26,GCAACAAC,0.0808 ± 0.019

row,Sequence,PBM E-score of 8-mer
1,GTGTTGAA,0.4 ± 0.013
2,ATGTTAAC,0.161 ± 0.015
3,CAGTGTTC,-0.0572 ± 0.047
4,ATAGCACA,0.174 ± 0.035
5,GGTGCTAC,0.434 ± 0.0055
6,ACCAGGTA,-0.0585 ± 0.034
7,ACTCTTAG,-0.0903 ± 0.065
8,ACGGCCTC,-0.166 ± 0.071
9,AATGCTCC,-0.0523 ± 0.0048
10,TCCTCACA,0.3327 ± 0.0011
11,AACGGGGT,-0.136 ± 0.084
12,GTCTCTCA,0.0943 ± 0.0041
13,AGACAGGC,-0.103 ± 0.03
14,CTGTCTTC,0.0449 ± 0.021
15,CTAGGTCA,0.00648 ± 0.021
16,CTTATCAC,0.331 ± 0.023
17,TCACACAA,0.414 ± 0.015
18,CACACCGA,0.193 ± 0.0051
19,AACACCAG,0.335 ± 0.022
20,AGTTGTGG,0.122 ± 0.039
21,AGTAACAA,0.167 ± 0.0063
